Sampled rows, rich in hits. Any-hit rate of the full collection: about 12%.
HP1b binding inh: blocks HP1-beta chromodomain binding to methylated histone tails; P83916; Potency, µM (highest dose often 114 µM), most hits filed as inhibitors; AID 540317; AlphaScreen HP1-beta / biotin-H3K9me3 peptide binding; actives 0.56% (n = 390,000); also: nearly all actives have a fitted effect of over 70% in size
Target sequence (P83916 whole entry, looked up): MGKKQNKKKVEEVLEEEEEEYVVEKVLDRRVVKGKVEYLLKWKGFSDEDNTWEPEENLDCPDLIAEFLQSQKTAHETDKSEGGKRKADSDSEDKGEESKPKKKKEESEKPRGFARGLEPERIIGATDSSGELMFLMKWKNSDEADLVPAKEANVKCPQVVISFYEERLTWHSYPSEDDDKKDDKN
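HP1-beta protein (50 nM final) preincubated 30 min at room temperature with biotinylated H3(1-18)K9me3 peptide (50 nM) in PBS pH 7.4, 0.01% Tween-20, then compound added for 30 min. AlphaScreen streptavidin donor/nickel chelate acceptor beads (10 ug/mL final), 30 min dark, luminescence read.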
G9a block: inhibitors of human histone lysine methyltransferase G9a; Q96KQ7; G9a H3K9 monomethylation, AlphaScreen, 2 h; Potency, µM (highest dose often 102 µM), actives largely listed as inhibitors; actives 8.8% (n = 350,000); also: nearly all actives have a fitted effect of over 75% in size
Target sequence (Q96KQ7 913-1193 limits assumed): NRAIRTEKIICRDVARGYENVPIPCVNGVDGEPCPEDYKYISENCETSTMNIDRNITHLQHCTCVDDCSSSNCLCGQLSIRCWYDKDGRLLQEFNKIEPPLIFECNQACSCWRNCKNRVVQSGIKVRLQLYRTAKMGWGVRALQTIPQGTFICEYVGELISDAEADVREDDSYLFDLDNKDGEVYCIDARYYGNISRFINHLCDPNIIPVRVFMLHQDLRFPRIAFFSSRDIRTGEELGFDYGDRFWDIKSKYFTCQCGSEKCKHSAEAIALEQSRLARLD
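Readings reflect AlphaScreen signal from monomethyl-H3K9 antibody detection. HMT at 20 nM; substrate b-H3K9 500 nM; cofactor SAM 20 uM; 2 h RT reaction; compounds tested as titrations in qHTS with 15 min preincubation.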
L3MBTL1 inh: inhibitors of human L3MBTL1; Q9Y468; AlphaScreen L3MBTL1–H3K9me1 peptide binding; Potency, µM (series often up to 57.1 µM), hits mostly inhibitors; actives 0.66% (n = 230,000); also: nearly all actives have a fitted effect of over 60% in size
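AlphaScreen proximity signal between nickel-chelate acceptor and streptavidin donor beads (final 10 ug/mL) reports binding of 50 nM L3MBTL1 to 75 nM biotin-H3 K9me1 peptide; complex incubated with compounds 30 min at room temperature; cefsulodin titration as control.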
Sfp inh: blocks B. subtilis Sfp PPTase activity; Biochemical Sfp PPTase activity, qHTS; Potency, µM, actives largely listed as inhibitors; actives 3.5% (n = 310,000); AID 1490;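 also: the enzyme is Sfp with the accession as filed and its product quenches rhodamine fluorescence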
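With Hepes-Na pH 7.6 buffer containing 10 mM MgCl2, Sfp (15 nM) modified BHQ-2-YbbR (12.5 uM) using rhodamine-CoA (5 uM). Two reads 30 minutes apart at 525/598 nm yielded each well's rate.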
BAZ2B inh: BAZ2B (human) inhibition | Q9UIF8 | AlphaScreen BAZ2B-H3K14Ac peptide displacement | Potency, µM (series often up to 114 µM), hits mostly inhibitors | actives 4.4% (n = 360,000) | AID 504333; also: nearly all actives have a fitted effect of over 60% in size
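Protein-peptide AlphaScreen: BAZ2B 50 nM, b-H3K14Ac 50 nM, 1x PBS pH 7.4 + 0.01% Tween-20. Preincubation 30 min RT; cpd 30 min RT (top 110 uM); beads 20 min RT, light-protected.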
JMJD2A Tudor: JMJD2A Tudor domain (human) inhibition; O75164; AlphaScreen JMJD2A-Tudor / H3K4me3 peptide binding; Potency, µM (titrated, usually from 114 µM), actives largely listed as inhibitors; actives 4.4% (n = 390,000); also: nearly all actives have a fitted effect of over 50% in size
Large screens that a line does not name were inactive. Calls follow the shape of the dose curve; as a rule, active = well fitted curve in the direction sought with a large enough effect; inconclusive = small, poorly fitted or top-dose-only effect, or another doubt; inactive = no such curve, though single readings can be large; an effect the other way counts as inactive or inconclusive.

CCCCC(=O)Nc1cccc(NC(=S)NC(=O)C(C)C)c1	G9a block 28µM, Sfp inh inconclusive, JMJD2A Tudor inconclusive
Cc1ccc(N2C(=O)c3oc4cc(C)c(C)cc4c(=O)c3C2c2cccc(O)c2)nc1 (stereo unspecified)	none (no result: L3MBTL1 inh, Sfp inh)
CCN1CCCC1Cn1c(-c2ccccc2)nc2c(NCCOC)nc(C)nc21 (stereo unspecified)	none (no result: HP1b binding inh, G9a block, L3MBTL1 inh, BAZ2B inh, JMJD2A Tudor)
COC(=O)c1c(NC(=S)Nc2cc(OC)c(Cl)cc2OC)sc2c1CCCCC2	Sfp inh inconclusive, JMJD2A Tudor 50µM
Cc1ccc(S(=O)(=O)N2CCCCC2)cc1NC(=O)CCc1nc2ccccc2c(=O)[nH]1	G9a block 3.16µM (no result: Sfp inh)
Fc1cccc(C2NN=C(c3ccccc3)S2)c1 (stereo unspecified)	G9a block inconclusive
Cc1cc(O)c(C(=O)/C=C/c2ccccc2O)c(=O)o1	G9a block 50µM, BAZ2B inh inconclusive, JMJD2A Tudor inconclusive (no result: L3MBTL1 inh)
O=C(CSc1nnc(-c2ccco2)n1CC1CCCO1)c1ccc(F)cc1 (stereo unspecified)	HP1b binding inh inconclusive, G9a block 45µM, Sfp inh 50µM, JMJD2A Tudor 3.2µM
Cc1ccc(CNC(=O)c2cn(C)c3ccc(S(=O)(=O)N(C)C4CCCCC4)cc3c2=O)cc1	G9a block inconclusive (no result: L3MBTL1 inh, Sfp inh, BAZ2B inh)
COc1ccc(NC(=O)CC2Nc3ccccc3NC2=O)c([N+](=O)[O-])c1 (stereo unspecified)	G9a block 50.1µM
CCN1CCN(c2nnc(-c3ccccc3)c3ccccc23)CC1	G9a block inconclusive (no result: L3MBTL1 inh)
Cc1ccc(Cl)cc1N1CCN(C(=O)c2sc3nc4n(c(=O)c3c2C)CCC4)CC1	none (no result: L3MBTL1 inh, Sfp inh)
CCN(CC)S(=O)(=O)c1ccc(N2CCOCC2)c(NS(=O)(=O)c2cc(C(C)(C)C)ccc2C)c1	HP1b binding inh inconclusive, G9a block 10µM, JMJD2A Tudor inconclusive
CCOC(=O)N1CCN(C(=O)c2ccc3c(c2)N(Cc2ccccc2F)C(=O)c2ccccc2S3=O)CC1 (stereo unspecified)	none (no result: L3MBTL1 inh, Sfp inh)
N#Cc1c(-c2ccco2)c2c([nH]c1=S)CCCC2	G9a block inconclusive, L3MBTL1 inh inconclusive, Sfp inh 4.5µM, JMJD2A Tudor 28µM
CCOc1ccccc1CNC(=O)c1ccc(Cn2c(=O)c3cccn3c3cccnc32)cc1	none (no result: L3MBTL1 inh, Sfp inh)
O=C(O)CS(=O)(=O)CC(=O)O	G9a block inconclusive, BAZ2B inh 79µM, JMJD2A Tudor inconclusive
C[n+]1ccc(/C=C/c2ccccc2O)c2ccccc21	G9a block 25µM, BAZ2B inh inconclusive, JMJD2A Tudor inconclusive (no result: L3MBTL1 inh)
CC(NC(=O)c1ccccc1Cl)C1COc2ccccc2O1 (stereo unspecified)	none
COc1ccc2c(c1)c1c(c(=O)n(Cc3ccccc3)c(=O)n1Cc1ccccc1)n2C	G9a block inconclusive (no result: L3MBTL1 inh, Sfp inh)
O=C(CN1CCN(Cc2ccccc2)CC1)N/N=C/C=C/c1ccco1	G9a block inconclusive
CCN(CC)S(=O)(=O)c1ccc(N2CCCC2)c(NS(=O)(=O)c2ccc(OC)cc2)c1	G9a block 35µM
c1ccc(-c2nc(-c3cccnc3)n[nH]2)cc1	none (no result: HP1b binding inh, JMJD2A Tudor)
CCOc1ccc(-c2nn(-c3ccccc3)cc2C2NC(=O)NC(C)=C2C(=O)OC(C)C)cc1 (stereo unspecified)	G9a block inconclusive (no result: L3MBTL1 inh, Sfp inh)
Cc1ccc(-c2cn3nc(N4CCCC(C(=O)NCc5ccc(F)cc5)C4)sc3n2)cc1 (stereo unspecified)	none (no result: L3MBTL1 inh, Sfp inh)
Cc1cccnc1NC(=O)c1ccc(Br)o1	none (no result: Sfp inh)
CCOC(=O)c1c(C)oc2c1c(C(c1ccncc1)N1CCOCC1)c(O)c1ccccc12 (stereo unspecified)	HP1b binding inh 71µM, G9a block inconclusive, Sfp inh inconclusive, BAZ2B inh 14µM, JMJD2A Tudor inconclusive
CCC(=O)N1c2ccc(S(=O)(=O)CCC(=O)NCc3ccc(OC)cc3)cc2CC1C (stereo unspecified)	G9a block inconclusive (no result: L3MBTL1 inh, Sfp inh, BAZ2B inh)
CCOC(=O)C1CCN(Cc2ccc(F)c(Br)c2)CC1	G9a block inconclusive, BAZ2B inh 50µM, JMJD2A Tudor 3.2µM
O=C(COC(=O)c1ccccc1NCCO)NCc1cccs1	G9a block 45µM, JMJD2A Tudor inconclusive (no result: Sfp inh)
O=C1CCc2cc(S(=O)(=O)Nc3ccccn3)ccc2N1	none (no result: HP1b binding inh, G9a block, L3MBTL1 inh, Sfp inh, BAZ2B inh)
Cc1ccccc1C1c2[nH]c3ccccc3c2CCN1C(=O)c1ccc(=O)n(C)n1 (stereo unspecified)	BAZ2B inh 10µM, JMJD2A Tudor inconclusive
